Test results reported in PubChem BioAssay AID743060 (The Scripps Research Institute Molecular Screening Center, 2013).

Test: T. brucei methionyl-tRNA synthetase enzyme inhibition – biochemical, radioactivity, round 1, late-stage follow-up (AID 743060)
Conditions: purified enzyme, radiolabel aminoacylation, scintillation, 2 h; at 10 µM; stronger effect = higher value

Compound | inhibition
O=C1[C@@H]2Cc3c([nH]c4ccccc34)C(c3cccc([N+](=O)[O-])c3)N2C(=O)CN1CCCO (stereo not given in full) | 97.5%
CC(=O)N(CCc1ccccc1)C1CC(=O)N(c2ccc(Cl)cc2)C1=O (stereo not given) | -17.1%
COCCc1nc2ccc(C(=O)NCCc3nc4ccc(OC)cc4[nH]3)cc2o1 | -2.59%
O=C1CC(SCc2nc3ccccc3[nH]2)C(=O)N1c1cccc(Cl)c1 (stereo not given) | 52.6%
COc1ccccc1NC(=O)Cn1cc(C(=O)C(=O)N2CCOCC2)c2ccccc21 | -13.7%
O=C(Cn1cc(C(=O)c2ccco2)c2ccccc21)Nc1cccc(C(F)(F)F)c1 | 89%
COc1cccc(NC(=O)CSc2nnc3c(n2)[nH]c2ccc(C)cc23)c1 | 94.2%
Oc1c(Cl)cc(Cl)cc1CNc1nc2ccccc2[nH]1 | 98.7%
COc1ccc(NC(=O)C2CC(=O)n3c(nc4ccccc43)N2)cc1 (stereo not given) | -13.4%
CN(CC(=O)Nc1ccc(Cl)cc1)C(=O)c1ccc(-n2cncn2)c([N+](=O)[O-])c1 | 92.5%
Cc1ccc(C(=O)NCCc2nc3ccccc3[nH]2)cc1C | -3.55%
O=C(NCCc1nc2ccccc2[nH]1)c1c(F)cccc1F | 1.38%
CCN(CC)C(=O)C(=O)c1cn(CC(=O)Nc2ccccc2OC)c2ccccc12 | -11.4%
Clc1ccc(OCCSCc2nc3ccccc3[nH]2)cc1 | 44.8%
O=C(Cn1cc(C(=O)C2CC2)c2ccccc21)Nc1cccc(C(F)(F)F)c1 | 31.3%
O=C(NCCc1nc2ccccc2[nH]1)c1ccc(Cl)cc1 | 74.2%
O=C(CSC1CC(=O)N(c2cccc(Cl)c2)C1=O)Nc1ccc(Br)cc1 (stereo not given) | 79.9%
O=C(NCCc1nc2ccccc2[nH]1)c1ccc(Cl)c(Cl)c1 | 97.5%

Compound | inhibition
CC(C)c1nc2ccc(C(=O)N(C)CCc3nc4ccc(F)cc4[nH]3)cc2o1 | -7.17%
O=C(Cn1cc(C(=O)COc2ccccc2)c2ccccc21)Nc1cccc(C(F)(F)F)c1 | -11.8%
O=C(CC=NOCc1ccc([N+](=O)[O-])cc1)Nc1ccc(Cl)cc1 | 86.5%
CN1CC(=O)N2C(c3cccc([N+](=O)[O-])c3)c3[nH]c4ccccc4c3C[C@H]2C1=O (stereo not given in full) | 96.7%
O=C(Cn1cc(C(=O)C(=O)N2CCOCC2)c2ccccc21)NCC1CCCO1 (stereo not given) | 1.28%
O=C1CC(N(CCc2ccccc2)C(=S)Nc2ccccc2)C(=O)N1c1ccc(Br)cc1 (stereo not given) | 97.3%
O=C(NNC(=O)c1ccc(-n2cncn2)c([N+](=O)[O-])c1)c1ccc(Cl)cc1 | 73%
O=C(NCc1nc2ccccc2[nH]1)C1=C[C@H](C2CC2)C[C@H](OCc2ccc(CO)cc2)O1 | 56.9%
O=C(CCC(=O)Nc1cccc([N+](=O)[O-])c1)NN=Cc1cccs1 | 74.3%
O=C(NCc1nc2ccccc2[nH]1)C1=C[C@H](c2ccccc2)C[C@H](OCc2ccc(CO)cc2)O1 | 61.8%
Clc1ccc(-c2nnc(SCc3nc4ccccc4[nH]3)o2)c(Cl)c1 | 97%
COc1ccc(CCN(C(=O)c2cccc(F)c2)C2CC(=O)N(c3ccc(Br)cc3)C2=O)cc1 (stereo not given) | -7.62%
O=C(NCc1nc2ccccc2[nH]1)C1=C[C@@H](C2CC2)C[C@@H](OCc2ccc(CO)cc2)O1 | 93.6%
COc1ccc(NC(=O)CSc2nnc3c4cc(C)ccc4n(C)c3n2)cc1 | -7.1%
O=C(NNC(=O)c1cc(-c2ccc(Cl)c(Cl)c2)nc2ccccc12)Nc1ccccc1 | 85.5%
CC(C)(C)[C@@H]1C=C(C(=O)NCc2nc3ccccc3[nH]2)O[C@H](OCc2ccc(CO)cc2)C1 | 84.8%
O=C(NCc1nc2ccccc2[nH]1)C1=C[C@@H](c2ccccc2)C[C@@H](OCc2ccc(CO)cc2)O1 | 94.3%
